From ChEMBL document CHEMBL3988442, “University of Dundee, Small-Polar-MMV Screening Library” (2021) come the findings set out here.

Holding throughout (set-up): scale not given: direction of the effect not stated beside the values
The target in assay [1] is Protein translocase subunit SecA (Escherichia coli (strain K12)) (UniProt P10408). The experiment in a line: Assay to Identify E. coli SecA ATPase Inhibitors. The format is functional. The note with it: 30 µM.
Assay [2] has as its target T1, Ubiquitin-activating enzyme e1, putative (Leishmania donovani (strain BPK282A1)) (UniProt E9BSI1).
T1 sequence (whole entry): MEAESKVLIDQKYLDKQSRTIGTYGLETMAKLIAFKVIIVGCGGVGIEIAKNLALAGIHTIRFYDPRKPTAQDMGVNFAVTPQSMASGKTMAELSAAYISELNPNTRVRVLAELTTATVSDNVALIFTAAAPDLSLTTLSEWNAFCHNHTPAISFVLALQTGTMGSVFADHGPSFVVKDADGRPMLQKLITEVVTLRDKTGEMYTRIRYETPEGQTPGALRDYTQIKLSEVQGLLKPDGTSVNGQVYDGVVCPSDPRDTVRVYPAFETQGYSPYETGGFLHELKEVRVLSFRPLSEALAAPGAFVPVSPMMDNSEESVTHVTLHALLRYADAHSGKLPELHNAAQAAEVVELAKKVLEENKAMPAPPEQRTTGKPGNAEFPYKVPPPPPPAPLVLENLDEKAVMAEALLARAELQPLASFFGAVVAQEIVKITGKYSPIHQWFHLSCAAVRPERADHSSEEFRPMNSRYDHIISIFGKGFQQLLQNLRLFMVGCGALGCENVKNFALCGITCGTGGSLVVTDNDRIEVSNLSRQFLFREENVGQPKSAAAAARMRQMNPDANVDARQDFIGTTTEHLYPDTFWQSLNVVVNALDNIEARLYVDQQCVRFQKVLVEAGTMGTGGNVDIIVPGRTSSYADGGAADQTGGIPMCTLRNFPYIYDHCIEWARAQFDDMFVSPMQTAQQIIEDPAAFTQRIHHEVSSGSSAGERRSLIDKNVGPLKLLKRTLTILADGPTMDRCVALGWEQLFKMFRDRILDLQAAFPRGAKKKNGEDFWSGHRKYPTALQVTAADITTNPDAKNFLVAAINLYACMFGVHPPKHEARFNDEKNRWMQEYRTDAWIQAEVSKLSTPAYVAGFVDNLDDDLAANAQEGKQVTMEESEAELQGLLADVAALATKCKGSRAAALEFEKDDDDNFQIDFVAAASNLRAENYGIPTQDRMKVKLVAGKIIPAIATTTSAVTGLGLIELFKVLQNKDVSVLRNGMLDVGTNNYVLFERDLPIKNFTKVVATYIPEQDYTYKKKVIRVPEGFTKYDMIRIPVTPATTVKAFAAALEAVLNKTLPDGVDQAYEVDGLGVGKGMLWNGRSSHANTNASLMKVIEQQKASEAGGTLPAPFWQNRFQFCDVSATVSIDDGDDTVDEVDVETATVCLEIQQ
The experiment in a line: Leishmania donovani Ubiquitin Activating Enzyme (LdE1). Type of assay: functional. The note with it: 30 µM.

The target in assay [3] is AMP-activated protein kinase, AMPK (Homo sapiens) (UniProt P54646+O43741+P54619+Q9UGJ0+Q9Y478+Q13131+Q9UGI9). The experiment in a line: AMP-dependent Kinase enzyme assay. An in vitro enzyme assay that detects ADP turnover that is directly proportional to AMPK activity. This uses naive AMPK that is activated during the assay with MK-8722. The note with it: 30 µM. Type of assay: functional.

The target of assay [4] is Sialic acid-binding Ig-like lectin 9 (Homo sapiens) (UniProt Q9Y336). The experiment in a line: Hs-Siglec9 ALPHAscreen SOP 20170721. The note with it: 10 µM. On the technique in general: In Alpha technology, singlet oxygen from a donor bead excites a nearby acceptor bead.
In the next assay the test system is Trypanosoma cruzi. Nature of the assay: Trypanosoma cruzi phosphomannomutase and mannose-1-phosphate guanylyltransferase assay. Type of assay: functional. The note with it: 10 µM.
The target in assay [5] is T2, Arginase-2, mitochondrial (Homo sapiens) (UniProt P78540).
T2 sequence (whole entry): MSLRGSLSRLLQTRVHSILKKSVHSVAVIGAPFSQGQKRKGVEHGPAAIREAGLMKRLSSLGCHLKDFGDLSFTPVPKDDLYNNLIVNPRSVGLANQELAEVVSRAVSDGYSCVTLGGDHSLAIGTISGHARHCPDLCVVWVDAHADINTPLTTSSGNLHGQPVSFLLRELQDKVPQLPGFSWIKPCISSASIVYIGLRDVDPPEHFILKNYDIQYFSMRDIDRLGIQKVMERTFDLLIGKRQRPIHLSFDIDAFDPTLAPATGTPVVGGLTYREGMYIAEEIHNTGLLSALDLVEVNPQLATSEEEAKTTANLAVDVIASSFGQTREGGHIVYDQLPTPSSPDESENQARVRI
Nature of the assay: in vitro enzyme assay to detect the production of urea directly proportional to the activity of Arginase II. Note: in the data most compounds retested in dose-response had high values. The format is functional. The conditions noted are these: 33.3 µM.

The target in assay [6] is T3, Proteasome subunit beta (Trypanosoma cruzi) (UniProt O96673).
T3 sequence (whole entry): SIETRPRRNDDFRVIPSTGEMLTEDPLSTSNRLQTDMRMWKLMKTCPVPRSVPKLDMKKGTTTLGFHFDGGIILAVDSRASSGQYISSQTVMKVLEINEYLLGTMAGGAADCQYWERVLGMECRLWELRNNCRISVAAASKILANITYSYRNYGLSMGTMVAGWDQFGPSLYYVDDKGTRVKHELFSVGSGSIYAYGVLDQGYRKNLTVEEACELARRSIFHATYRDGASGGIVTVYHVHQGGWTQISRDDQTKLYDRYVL
The experiment in a line: Trypanosoma cruzi proteasome chymotrypsin-like activity (TcProtChymo) assay. Note: in the data most compounds retested in dose-response had high values. The format is functional. The note with it: 9.37 µM.

The species named for the next assay is Homo sapiens. The experiment in a line: To identify inhibition of the IFN signalling (Jak-Stat) pathway via expression of an eGFP reporter gene under the control of an IFN-stimulated response element (ISRE) containing MxA promoter. The format is functional. The note with it: 30 µM. (Reporter assays use an easily measured gene product as a stand-in for the process of interest.)

Assay [7] deals with T4, Tyrosyl-tRNA synthetase, putative (Trypanosoma cruzi (strain CL Brener)) (UniProt Q4DSP6).
T4 sequence (whole entry): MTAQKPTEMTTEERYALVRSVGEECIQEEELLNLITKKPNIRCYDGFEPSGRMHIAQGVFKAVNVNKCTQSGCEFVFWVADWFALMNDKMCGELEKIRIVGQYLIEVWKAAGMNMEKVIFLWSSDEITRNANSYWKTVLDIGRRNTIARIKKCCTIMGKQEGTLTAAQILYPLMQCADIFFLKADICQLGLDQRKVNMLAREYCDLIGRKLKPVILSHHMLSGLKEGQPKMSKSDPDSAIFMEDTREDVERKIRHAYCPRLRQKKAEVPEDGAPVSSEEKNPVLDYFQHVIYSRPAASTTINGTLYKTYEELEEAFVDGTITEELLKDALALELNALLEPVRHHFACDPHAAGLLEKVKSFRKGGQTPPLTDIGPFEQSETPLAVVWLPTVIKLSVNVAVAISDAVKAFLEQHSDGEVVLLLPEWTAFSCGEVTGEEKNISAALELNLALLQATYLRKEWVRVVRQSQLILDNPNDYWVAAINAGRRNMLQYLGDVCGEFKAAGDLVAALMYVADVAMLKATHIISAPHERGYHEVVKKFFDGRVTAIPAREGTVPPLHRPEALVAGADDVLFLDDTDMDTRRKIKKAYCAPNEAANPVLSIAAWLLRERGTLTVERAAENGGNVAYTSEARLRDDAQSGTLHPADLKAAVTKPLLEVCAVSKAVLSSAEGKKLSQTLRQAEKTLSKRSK
The experiment in a line: Trypanosoma cruzi tyrosyl tRNA synthetase (TcYRS) _High Tyrosine SOP. Note: in the data most compounds retested in dose-response had high values. The format is functional. The note with it: 30 µM.

Assay [8] deals with T4, Tyrosyl-tRNA synthetase, putative (Trypanosoma cruzi (strain CL Brener)). Nature of the assay: Trypanosoma cruzi tyrosyl tRNA synthetase (TcYRS) SOP. Type of assay: functional. The note with it: 30 µM.
For assay [9], the target named is Chromo domain-containing protein 1 (Saccharomyces cerevisiae (strain ATCC 204508 / S288c) (Baker's yeast)) (UniProt P32657). The experiment in a line: ScCHD-1 Enzyme Inhibition Assay. Note: in the data most compounds retested in dose-response had high values. Type of assay: functional. The conditions noted are these: 30 µM.

For some of these results: Results with a measured potency or affinity are listed apart.

Chain of Chromo domain-containing protein 1 (Saccharomyces cerevisiae (strain ATCC 204508 / S288c) (Baker's yeast)) (P32657 whole entry, the tested form may be a part): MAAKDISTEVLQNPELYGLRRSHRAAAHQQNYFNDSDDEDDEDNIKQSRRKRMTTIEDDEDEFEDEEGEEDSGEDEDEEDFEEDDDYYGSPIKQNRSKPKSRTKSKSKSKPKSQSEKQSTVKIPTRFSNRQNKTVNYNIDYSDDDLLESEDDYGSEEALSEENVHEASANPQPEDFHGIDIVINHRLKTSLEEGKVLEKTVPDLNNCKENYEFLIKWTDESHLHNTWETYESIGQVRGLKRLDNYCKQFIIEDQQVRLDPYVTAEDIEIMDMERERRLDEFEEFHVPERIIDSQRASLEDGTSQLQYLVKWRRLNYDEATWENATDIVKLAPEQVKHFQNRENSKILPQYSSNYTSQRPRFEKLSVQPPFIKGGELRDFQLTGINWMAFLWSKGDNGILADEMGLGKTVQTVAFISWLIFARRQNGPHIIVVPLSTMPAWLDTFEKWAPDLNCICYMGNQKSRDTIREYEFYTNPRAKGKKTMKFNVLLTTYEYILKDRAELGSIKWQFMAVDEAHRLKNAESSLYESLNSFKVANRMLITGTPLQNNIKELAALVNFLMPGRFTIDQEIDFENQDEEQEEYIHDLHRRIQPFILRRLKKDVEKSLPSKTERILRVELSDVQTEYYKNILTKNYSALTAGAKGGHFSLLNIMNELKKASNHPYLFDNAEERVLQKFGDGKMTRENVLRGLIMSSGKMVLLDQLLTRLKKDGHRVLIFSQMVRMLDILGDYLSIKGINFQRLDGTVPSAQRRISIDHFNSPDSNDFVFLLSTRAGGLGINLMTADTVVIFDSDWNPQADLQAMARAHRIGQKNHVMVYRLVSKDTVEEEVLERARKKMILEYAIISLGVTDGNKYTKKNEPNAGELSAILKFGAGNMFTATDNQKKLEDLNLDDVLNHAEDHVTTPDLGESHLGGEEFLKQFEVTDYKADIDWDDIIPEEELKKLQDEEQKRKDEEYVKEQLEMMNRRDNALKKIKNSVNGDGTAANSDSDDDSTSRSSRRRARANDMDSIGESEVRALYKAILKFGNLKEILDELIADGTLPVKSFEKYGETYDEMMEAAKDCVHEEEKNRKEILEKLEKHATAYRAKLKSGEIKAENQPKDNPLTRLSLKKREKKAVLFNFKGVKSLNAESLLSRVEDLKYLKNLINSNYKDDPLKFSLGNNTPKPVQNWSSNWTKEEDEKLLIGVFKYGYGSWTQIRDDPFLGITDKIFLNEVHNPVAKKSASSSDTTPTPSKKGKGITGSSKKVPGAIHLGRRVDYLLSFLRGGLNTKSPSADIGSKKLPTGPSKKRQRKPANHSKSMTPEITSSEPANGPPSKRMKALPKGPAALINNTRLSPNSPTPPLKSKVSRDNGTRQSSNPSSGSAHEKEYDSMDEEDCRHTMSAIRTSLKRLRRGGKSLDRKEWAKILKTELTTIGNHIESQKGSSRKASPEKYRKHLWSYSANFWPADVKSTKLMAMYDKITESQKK
Chain of Protein translocase subunit SecA (Escherichia coli (strain K12)) (P10408 whole entry): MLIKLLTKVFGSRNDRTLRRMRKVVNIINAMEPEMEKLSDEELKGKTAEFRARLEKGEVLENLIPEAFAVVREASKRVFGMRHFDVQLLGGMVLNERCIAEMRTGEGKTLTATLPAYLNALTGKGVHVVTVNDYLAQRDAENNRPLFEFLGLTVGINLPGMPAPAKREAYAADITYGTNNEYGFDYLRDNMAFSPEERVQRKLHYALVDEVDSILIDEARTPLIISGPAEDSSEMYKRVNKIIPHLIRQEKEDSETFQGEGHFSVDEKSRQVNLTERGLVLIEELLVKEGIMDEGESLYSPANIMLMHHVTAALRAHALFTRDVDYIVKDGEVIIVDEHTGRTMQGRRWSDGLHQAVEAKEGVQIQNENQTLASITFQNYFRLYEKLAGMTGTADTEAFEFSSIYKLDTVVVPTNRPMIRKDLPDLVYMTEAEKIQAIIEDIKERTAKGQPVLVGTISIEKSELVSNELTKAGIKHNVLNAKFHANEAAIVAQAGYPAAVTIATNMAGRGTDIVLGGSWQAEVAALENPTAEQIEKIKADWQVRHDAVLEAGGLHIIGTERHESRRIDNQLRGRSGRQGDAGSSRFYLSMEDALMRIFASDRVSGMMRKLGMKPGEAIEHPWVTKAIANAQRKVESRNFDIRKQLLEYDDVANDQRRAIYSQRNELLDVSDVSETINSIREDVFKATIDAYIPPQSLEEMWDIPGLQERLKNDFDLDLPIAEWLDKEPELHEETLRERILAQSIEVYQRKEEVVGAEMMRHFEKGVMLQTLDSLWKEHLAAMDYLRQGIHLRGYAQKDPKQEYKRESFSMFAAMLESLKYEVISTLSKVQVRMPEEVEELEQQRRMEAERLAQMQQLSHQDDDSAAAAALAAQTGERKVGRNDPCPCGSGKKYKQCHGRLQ
Chain of Sialic acid-binding Ig-like lectin 9 (Homo sapiens) (Q9Y336 whole entry): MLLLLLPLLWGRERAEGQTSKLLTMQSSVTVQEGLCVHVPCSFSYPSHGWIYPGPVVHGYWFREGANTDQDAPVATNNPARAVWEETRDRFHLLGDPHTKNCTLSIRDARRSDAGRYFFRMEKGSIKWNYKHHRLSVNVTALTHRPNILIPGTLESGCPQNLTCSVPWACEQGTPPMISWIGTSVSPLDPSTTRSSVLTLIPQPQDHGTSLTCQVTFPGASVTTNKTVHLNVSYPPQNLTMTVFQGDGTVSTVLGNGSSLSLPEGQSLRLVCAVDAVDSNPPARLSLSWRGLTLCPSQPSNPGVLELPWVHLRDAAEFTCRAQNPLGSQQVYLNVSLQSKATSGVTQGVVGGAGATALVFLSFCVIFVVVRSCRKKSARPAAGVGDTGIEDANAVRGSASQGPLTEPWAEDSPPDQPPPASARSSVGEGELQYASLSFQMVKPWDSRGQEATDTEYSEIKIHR

For the molecule `CCc1nc(CN2CCCN(C(=O)c3cnc[nH]3)CC2)cs1`, the Percent Effect was -0.253% in [1]; -2.7% in assay [2]; 2.03% in [3]; 4.57% in assay [4]; 2.14% in the assay with Trypanosoma cruzi; -1.66% in assay [5]. Also, the Percent Effect in assay [6] is 12.9%; in the assay filed under Homo sapiens, 2.83%; in [7], 3.96%; in assay [8], 1.22%; in [9], 4.62%.

In the case of `NS(=O)(=O)CCNC(=O)c1nnn(-c2ccc(F)cc2)c1C1CC1`, the Percent Effect in [1] is -0.864%; in assay [2], 8.11%; in assay [3] it was -3.7%; in assay [4], 0.877%; with Trypanosoma cruzi, 3.91%; in assay [5] it was 14.6%. The Percent Effect was 19.5% in assay [6]; -4.31% in the assay listed under Homo sapiens; 9.9% in assay [7]; 15.8% in assay [8]; -4.04% in assay [9].

On to `Cc1cc2n(n1)CC(CNCc1cnn(-c3ccccc3)c1)CN2` (stereo unspecified), for which the Percent Effect was 2.28% in assay [1]; 5.26% in assay [2]; -10.4% in [3]; 1.3% in assay [4]; 2.26% with Trypanosoma cruzi; 4.21% in assay [5]. For the same molecule, the Percent Effect in assay [6] was 13.9%; in the assay listed under Homo sapiens, 15.7%; in assay [7] it was 12.2%; in assay [8] it was 12.2%; in [9] it was -7.16%.

For `O=C(c1ccc(F)cc1)N1C[C@H]2CCC[C@@]2(COCc2ccccn2)C1`, the Percent Effect in [1] was -4.13%; in assay [2] it was 8.11%; in [3], -4.94%; in assay [4], 1.62%; in the assay on Trypanosoma cruzi, 2.44%; in [5] it was 7.96%. The Percent Effect is 22% in [6]; -12.1% in the assay filed under Homo sapiens; 3.24% in assay [7]; 17.9% in assay [8]; 1.95% in assay [9].

Take `O=C(NC[C@]12COC[C@H]1CN(Cc1nccs1)C2)c1ccccc1`: the Percent Effect is -4.56% in [1]; 17.3% in [2]; -62.1% in assay [3]; 6.67% in assay [4]; 3.34% in the assay with Trypanosoma cruzi; -6.87% in assay [5]. The Percent Effect in assay [6] is 15.7%; in the assay filed under Homo sapiens, 4.15%; in [7], 2.12%; in assay [8], 7.69%; in assay [9] it was -9.52%.

For `Cc1cc(C(=O)N2C[C@@H]3COC[C@]3(c3nnc(C4CC4)o3)C2)on1`, the Percent Effect in assay [1] was -4.61%; in assay [2], 13.3%; in assay [3] it was -3.2%; in assay [4] it was -0.841%; in the assay on Trypanosoma cruzi, 1.16%; in assay [5], -46.4%. Besides, the Percent Effect in assay [6] is 7.52%; in the assay listed under Homo sapiens it was -5.46%; in assay [7], -5.21%; in assay [8], 5%; in [9] it was -9%.

Take `Cc1nnc([C@@H]2CC[C@@H]3[C@@H](CCN3S(=O)(=O)c3cccnc3)O2)o1`: the Percent Effect in [1] was -6.5%; in assay [2], 10.8%; in assay [3], 7.11%; in assay [4], -2.36%; in the assay on Trypanosoma cruzi, -1.07%; in [5], 6.05%. In addition, the Percent Effect is 15.7% in [6]; -6.25% in the assay filed under Homo sapiens; 15.1% in assay [7]; 12.8% in [8]; -1.2% in assay [9].

With `O=C1[C@H]2CC[C@H](CN(Cc3ccccc3OC(F)F)C2)N1CC1CC1`, the Percent Effect worked out at 2.17% in assay [1]; 13.5% in assay [2]; 8.9% in assay [3]; 13.9% in assay [4]; 4.05% with Trypanosoma cruzi; 13.3% in assay [5]. The Percent Effect is 17.1% in [6]; 19% in the assay listed under Homo sapiens; 7.94% in assay [7]; 17.1% in [8]; -1.8% in assay [9].

`CC(C)c1nccn1C1CCCN(C(=O)c2ccc3c(c2)OCO3)C1` (stereo unspecified): the Percent Effect in assay [1] was 1.45%; in assay [2] it was -2.6%; in [3], 7.64%; in assay [4], -5.54%; in the assay on Trypanosoma cruzi, 1.27%; in assay [5] it was 5.26%. Further, the Percent Effect in assay [6] is 3.96%; in the assay listed under Homo sapiens, 9.94%; in assay [7], 0%; in [8] it was -2.35%; in assay [9] it was -9.35%.

Take `CS(=O)(=O)Cc1cccc(C(=O)NCC2Cc3ccccc3O2)c1` (stereo unspecified): the Percent Effect was -4.91% in [1]; 5.48% in assay [2]; 2.31% in [3]; 0.841% in assay [4]; -2.74% with Trypanosoma cruzi; 5.46% in [5]. Moreover, the Percent Effect in assay [6] was 17.9%; in the assay listed under Homo sapiens, -3.29%; in assay [7], 2.15%; in [8] it was 15%; in [9], -4.73%.

As to `CN1CCCC1CNC(=O)c1nnn(-c2ccc(F)cc2)c1C1CC1` (stereo unspecified), the Percent Effect in assay [1] was -5.49%; in assay [2], 0%; in assay [3], 1.3%; in [4] it was 3.88%; with Trypanosoma cruzi, -5.86%; in [5], 0%. In addition, the Percent Effect in [6] is 8.2%; in the assay listed under Homo sapiens, 10.9%; in [7] it was 4.95%; in assay [8], 3.66%; in assay [9], -4.68%.
